Test [1] is described as follows: compounds binding Alexa647 anti-His antibody – biochemical, small-molecule microarray, 635 nm fluorescence, artefact control for SMM control protein annotation, primary screen (AID 1128).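 Note: score merges feature fluorescence with signal-to-noise for each printed compound spot.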 The note with it: higher = more signal.
The subject of test [2] is Human papillomavirus type 1a E7 protein (residues 1-88). Nature of the test: HPV1a E7 small-molecule binders, primary screen, biochemical, small-molecule microarray, residues 1-88, 635 nm (AID 1129). To be noted: small-molecule microarray binding, fluorescence 635 nm; higher = more signal.
The target of test [3] is Focal adhesion kinase 1 (Homo sapiens) (UniProt Q05397). Nature of the test: PTK2 protein binding on printed compound slides – biochemical, small-molecule microarray, 635/667 nm fluorescence, BSA, DTT, primary screen (AID 1130).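 Note: composite of spot emission at 667 nm and signal to noise over triplicate slides.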 The note with it: 635 nm fluorescence, higher = more signal.
Chain of Focal adhesion kinase 1 (Homo sapiens) (Q05397 whole entry, looked up): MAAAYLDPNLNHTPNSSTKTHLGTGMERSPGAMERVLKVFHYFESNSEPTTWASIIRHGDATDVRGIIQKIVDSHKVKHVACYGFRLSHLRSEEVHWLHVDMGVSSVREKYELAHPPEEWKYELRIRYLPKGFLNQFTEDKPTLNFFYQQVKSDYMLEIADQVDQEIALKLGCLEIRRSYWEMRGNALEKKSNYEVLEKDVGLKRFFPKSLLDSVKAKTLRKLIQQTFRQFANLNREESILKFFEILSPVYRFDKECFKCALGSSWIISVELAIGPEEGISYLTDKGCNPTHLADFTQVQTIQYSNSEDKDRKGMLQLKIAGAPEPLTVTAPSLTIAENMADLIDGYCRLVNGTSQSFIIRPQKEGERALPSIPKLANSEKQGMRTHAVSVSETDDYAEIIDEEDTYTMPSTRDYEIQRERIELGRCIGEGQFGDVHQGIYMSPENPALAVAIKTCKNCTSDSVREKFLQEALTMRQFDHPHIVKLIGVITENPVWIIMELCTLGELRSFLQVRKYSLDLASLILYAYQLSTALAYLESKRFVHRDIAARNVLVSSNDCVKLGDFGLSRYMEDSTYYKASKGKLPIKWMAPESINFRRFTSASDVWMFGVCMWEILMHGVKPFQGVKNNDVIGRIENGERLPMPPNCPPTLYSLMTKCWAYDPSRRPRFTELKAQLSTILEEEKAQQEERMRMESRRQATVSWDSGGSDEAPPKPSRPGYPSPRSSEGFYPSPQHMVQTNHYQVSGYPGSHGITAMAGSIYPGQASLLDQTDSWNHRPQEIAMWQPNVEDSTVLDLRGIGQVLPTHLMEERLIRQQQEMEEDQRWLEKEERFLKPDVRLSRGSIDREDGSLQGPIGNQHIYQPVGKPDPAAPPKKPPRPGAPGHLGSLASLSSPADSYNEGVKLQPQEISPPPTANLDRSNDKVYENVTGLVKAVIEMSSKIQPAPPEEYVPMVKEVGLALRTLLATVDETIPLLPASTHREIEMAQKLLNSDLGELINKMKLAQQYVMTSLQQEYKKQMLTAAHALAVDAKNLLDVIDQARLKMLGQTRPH
The test system of test [4] is Fibrinogen (Alexa647-labelled). Kind of test: Alexa647-fibrinogen binding to printed small molecules – biochemical, small-molecule microarray, 635/667 nm fluorescence, artefact control for SMM control-protein annotation, profiling panel (AID 1131).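 Note: z-score merges 667 nm fluorescence with per-spot signal-to-noise over triplicate slides.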 To be noted: fibrinogen-A647 binding fluorescence, higher = more signal.
For test [5], the target named is Follistatin (Homo sapiens) (UniProt P19883). Kind of test: FST protein binding to printed compounds – biochemical, small-molecule microarray, 635/667 nm fluorescence, primary screen (AID 1132). To be noted: 635 nm fluorescence, higher = more signal.
Chain of Follistatin (Homo sapiens) (P19883 whole entry, looked up): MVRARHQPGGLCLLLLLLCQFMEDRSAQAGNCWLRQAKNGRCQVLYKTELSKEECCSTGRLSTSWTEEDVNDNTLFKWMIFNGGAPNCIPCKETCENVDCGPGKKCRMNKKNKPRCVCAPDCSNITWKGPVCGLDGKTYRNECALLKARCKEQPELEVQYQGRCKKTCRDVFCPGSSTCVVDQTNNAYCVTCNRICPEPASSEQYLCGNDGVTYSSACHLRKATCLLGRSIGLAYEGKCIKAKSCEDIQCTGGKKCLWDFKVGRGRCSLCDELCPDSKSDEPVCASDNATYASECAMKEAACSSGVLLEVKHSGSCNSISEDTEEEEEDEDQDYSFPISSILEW
Test [6] deals with Fibroblast growth factor 2 (Homo sapiens) (UniProt P09038). Kind of test: basic fibroblast growth factor binding to printed compounds – biochemical, small-molecule microarray, 635/667 nm fluorescence, primary screen (AID 1133). To be noted: FGF2, fluorescence 635/667, higher = more signal.
Chain of Fibroblast growth factor 2 (Homo sapiens) (P09038 whole entry, looked up): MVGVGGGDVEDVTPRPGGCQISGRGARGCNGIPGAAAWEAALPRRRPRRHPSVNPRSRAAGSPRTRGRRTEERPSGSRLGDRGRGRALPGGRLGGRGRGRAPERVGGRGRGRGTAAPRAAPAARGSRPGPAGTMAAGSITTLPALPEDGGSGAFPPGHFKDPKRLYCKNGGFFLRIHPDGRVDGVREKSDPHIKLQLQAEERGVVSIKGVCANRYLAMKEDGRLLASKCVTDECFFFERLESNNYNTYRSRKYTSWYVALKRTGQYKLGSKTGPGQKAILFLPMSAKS
Test [7] in a line: JC-1 mitochondrial potential readout, lung cancer cells – cell-based, A549, JC-1 fluorescence, basal, 24 h, 100 nL, profiling panel (AID 1138).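 Note: A549 lung adenocarcinoma cells under basal conditions with no added stimulus; test concentration not given here.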 The note with it: higher = more signal.
A further test concerns Lefty1. Kind of test: Lefty1 protein binding to printed compounds – biochemical, small-molecule microarray, 635/667 nm fluorescence, primary screen (AID 1139). The note with it: fluorescence 635/667, higher = more signal.
In test [8] the test system is wheat germ agglutinin (Triticum aestivum), Alexa647-labelled. Nature of the test: Alexa647-WGA lectin binding to printed small molecules – biochemical, small-molecule microarray, 635/667 nm fluorescence, artefact control for SMM control-protein annotation, profiling panel (AID 1140).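 Note: score merges 667 nm feature emission with signal to noise over triplicate slides.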 To be noted: WGA-A647 binding, 635 nm fluorescence, higher = more signal.
Test [9] concerns the target Luciferin 4-monooxygenase (Photinus pyralis) (UniProt P08659). Kind of test: inhibition of purified Photinus pyralis luciferase – biochemical, luminescence, purified enzyme, 2006 set, primary screen (AID 1141).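 Note: cell-free assay with purified firefly luciferase at 100 ng per well in PBS; test concentration not given here.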 The note with it: purified firefly luciferase, SteadyGlo luminescence, 30 min; higher = more signal, called active from +8 up or from −8 down.
For test [10], the system named is Wnt5a (protein binding on small-molecule microarray). Nature of the test: small molecules binding Wnt5a protein – biophysical, small-molecule microarray, 635/667 nm fluorescence, primary screen (AID 1142).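 Note: fluorescence read at 667 nm with signal to noise per printed feature.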 To be noted: 635 nm fluorescence, higher = more signal.
The nature of test [11]: ATP-based viability of Huh7 replicon cells – cell-based, CellTiter-Glo luminescence, basal, 48 h, cytotoxicity control for HCV replication inhibitor project, primary screen (AID 1143).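 Note: Huh7 hepatoma cells carrying a hepatitis C replication reporter with no stimulus; test concentration not given here.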 To be noted: higher = more signal, called active from +8 up or from −8 down. Background: In antiviral work, replicon cells carry a viral genome segment that copies itself.
The nature of test [12]: Pseudomonas biofilm growth suppression – PAO1 strain, BacTiter-Glo luminescence, LB-PBS, primary screen (AID 1144). The note with it: P. aeruginosa PAO1 biofilm, 12 h, higher = more signal.
A short description of test [13]: basal CRE-LacZ reporter activity in PC12 – cell-based, unstimulated, primary screen (AID 1145). The note with it: no forskolin, luminescence, 4.5 h, higher = more signal, called active from +8 up or from −8 down.
A short description of test [14]: forskolin-driven CRE-LacZ activity in PC12 – cell-based, CRE-LacZ reporter, forskolin-stimulated, primary screen (AID 1146).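 Note: PC12 cells with 6xCRE LacZ reporter stimulated by forskolin 10 µM; beta-galactosidase reporter signal reflecting CREB driven transcription.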 To be noted: luminescence, 4.5 h, higher = more signal, called active from +8 up or from −8 down.
Test [15] deals with Streptavidin (Streptomyces avidinii) (UniProt P22629). Nature of the test: compounds binding control protein streptavidin – biophysical, small-molecule microarray, 635/667 nm fluorescence, artefact control for SMM compound annotation, primary screen (AID 1147).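 Note: signal reflects streptavidin binding to arrayed compounds as a control protein.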 To be noted: higher = more signal.
Chain of Streptavidin (Streptomyces avidinii) (P22629 whole entry, looked up): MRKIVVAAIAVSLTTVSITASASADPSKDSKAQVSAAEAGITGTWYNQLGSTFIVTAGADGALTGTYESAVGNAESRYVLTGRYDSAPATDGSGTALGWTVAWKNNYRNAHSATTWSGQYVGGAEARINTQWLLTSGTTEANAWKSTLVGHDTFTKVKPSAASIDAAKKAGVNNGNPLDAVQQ
Test [16] can be described thus: probe aInhba binding on compound microarray – biochemical, small-molecule microarray, 635/667 nm fluorescence, primary screen (AID 1148).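 Note: score merges 667nm spot fluorescence with signal-to-noise for antibody binding to printed compounds.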 The note with it: higher = more signal.
Test [17] deals with Torsin-1A (Homo sapiens) (UniProt O14656). Kind of test: TOR1A wild-type binding on microarray – cell lysate, small-molecule microarray, lysate, 635/667 nm, primary screen (AID 1149). The note with it: COS7 hTOR1A-WT lysate, 635 nm fluorescence, higher = more signal.
Chain of Torsin-1A (Homo sapiens) (O14656 whole entry, looked up): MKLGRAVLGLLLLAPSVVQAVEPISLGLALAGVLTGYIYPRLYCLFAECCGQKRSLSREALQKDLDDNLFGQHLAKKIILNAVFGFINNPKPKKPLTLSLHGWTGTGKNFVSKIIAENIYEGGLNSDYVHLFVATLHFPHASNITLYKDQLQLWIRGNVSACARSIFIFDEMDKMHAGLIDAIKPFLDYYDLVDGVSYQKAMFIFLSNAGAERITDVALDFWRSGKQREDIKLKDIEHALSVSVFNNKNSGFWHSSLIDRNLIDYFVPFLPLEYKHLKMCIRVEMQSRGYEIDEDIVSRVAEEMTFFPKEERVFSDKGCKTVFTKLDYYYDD
Test [18] has the same target. Kind of test: torsin A mutant lysate binding on microarrays – cell lysate, small-molecule microarray, COS7 lysate, 635/667 nm fluorescence, primary screen (AID 1150).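 Note: score pools 667 nm emission and signal to noise measuring lysate protein binding.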 The note with it: COS7 hTOR1A mutant lysate, 635 nm fluorescence, higher = more signal.
Test [19] concerns Sonic hedgehog protein (Shh). Kind of test: Sonic hedgehog microarray binding compounds – biochemical, small-molecule microarray, 635/667 nm fluorescence, primary screen (AID 1151).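 Note: Shh protein binding to compounds spotted on small-molecule microarray slides; score combines spot fluorescence intensity with signal-to-noise across triplicate slides.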 The note with it: 635 nm fluorescence, higher = more signal.

Active and inactive are the calls of the source. Unless noted, the rule behind the calls is not given here.

Chain of Luciferin 4-monooxygenase (Photinus pyralis) (P08659 whole entry, looked up): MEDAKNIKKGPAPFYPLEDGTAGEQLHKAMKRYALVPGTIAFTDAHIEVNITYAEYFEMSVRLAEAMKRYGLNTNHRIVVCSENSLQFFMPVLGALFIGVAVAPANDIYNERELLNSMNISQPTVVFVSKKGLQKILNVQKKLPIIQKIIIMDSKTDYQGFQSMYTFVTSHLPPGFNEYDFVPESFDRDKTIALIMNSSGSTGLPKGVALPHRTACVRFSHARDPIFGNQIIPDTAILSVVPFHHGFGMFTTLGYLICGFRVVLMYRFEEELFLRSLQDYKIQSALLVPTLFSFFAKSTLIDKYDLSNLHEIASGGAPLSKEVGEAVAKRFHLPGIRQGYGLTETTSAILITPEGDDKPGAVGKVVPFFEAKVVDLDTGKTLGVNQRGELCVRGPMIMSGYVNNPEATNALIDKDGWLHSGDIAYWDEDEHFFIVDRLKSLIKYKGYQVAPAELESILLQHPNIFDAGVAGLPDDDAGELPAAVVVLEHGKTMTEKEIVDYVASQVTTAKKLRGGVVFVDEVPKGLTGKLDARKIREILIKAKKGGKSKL

As for `C=CCC(OC(C)=O)[C@@H]1[C@@H](N(Cc2cc3ccccc3o2)C(=O)c2ccc(C)cc2)c2cc(OCCCO)ccc2N1C(=O)c1ccc2ccccc2c1` (stereo not given in full), the composite z-score was 0.192 in test [1]; -0.409 in test [2]; 0.281 in test [3]; 0.257 in test [4]; 0.503 in [5]; 0.286 in test [6]. Also, the composite z-score was 0.217 in the test with Lefty1; 0.32 in [8]; 0.132 in test [10]; 0.0282 in test [15]; -0.0963 in test [16]; -0.353 with Torsin-1A (Homo sapiens) [17]. Besides, the composite z-score with Torsin-1A (Homo sapiens) [18] was -0.0172; in test [19] it was 0.218. Also, the z-score in test [7] was 1.24; in test [9] it was -1.76 (inactive); in test [11], 0.0491 (inactive); in [12] it was -0.571 (inactive); in test [13] it was 3.93 (inactive); in test [14], 0.697 (inactive).

As to `CC(C)c1ccc(NN2C(C(O)c3cccc(O)c3)C=CC3C(=O)N(c4ccccc4)C(=O)C32)cc1` (stereo not given), the composite z-score in [1] was 1.16; in [2] it was 1.25; in test [3], 0.781; in test [4], 0.992; in [5], 1.35; in [6], -0.179. Moreover, the composite z-score in the test with Lefty1 turned out to be 0.61; in test [8], 0.754; in test [10], 0.125; in test [15], 1.52; in test [16], 0.0236; with Torsin-1A (Homo sapiens) [17], 0.77. The composite z-score with Torsin-1A (Homo sapiens) [18] was 1.3; in test [19] it was 0.671. For the same compound, the z-score in test [7] was 0.116; in test [9], -0.824 (inactive); in test [11], -0.392 (inactive); in test [12], -0.406 (inactive); in [13], 1.39 (inactive); in [14], 1.67 (inactive).

As for `CCOC(=O)C1=CC[C@@H](c2ccccc2Cl)N(S(=O)(=O)c2ccc(C)cc2)C1`, the composite z-score in test [1] stood at 1.15; in test [2] it was 1.18; in test [3] it was 1.29; in test [4] it was 0.838; in test [5], 0.37; in [6] it was 0.163. The composite z-score in the test with Lefty1 is -0.612; in test [8] it was 0.91; in test [10], 0.149; in [15] it was 0.884; in test [16] it was 0.0569; with Torsin-1A (Homo sapiens) [17] it was 0.623. For the same compound, the composite z-score with Torsin-1A (Homo sapiens) [18] is 0.738; in test [19], -0.53. The z-score in test [7] was 2.73; in test [9], 0.614 (inactive); in [11] it was -5.35 (inactive); in test [12], -0.602 (inactive); in test [13], 0.173 (inactive); in test [14] it was -0.0077 (inactive).

Turning to `O=C(O)[C@H]1C[C@H]2C(=O)NCC(=O)N2[C@H]1c1ccc(O)cc1`, the composite z-score in test [1] was 2.65; in test [2] it was -0.722; in test [3], 0.0888; in [4], -0.908; in test [5] it was 1.32; in test [6], 1.05. Further, the composite z-score in the test on Lefty1 is 0.368; in test [8], -0.0842; in test [10], -0.0071; in test [15] it was -0.54; in test [16], -0.168; in the test with Torsin-1A (Homo sapiens) [17] it was 0.562. For the same compound, the composite z-score was -0.0135 with Torsin-1A (Homo sapiens) [18] and 0.751 in [19]. The z-score was 1.97 in [7]; -1.54 (inactive) in test [9]; -0.283 (inactive) in test [11]; -0.642 (inactive) in test [12]; -0.13 (inactive) in test [13]; -0.108 (inactive) in [14].

With `COCCOC(=O)N1C(=O)[C@@]2(c3cc(C#CCC(C(=O)OC)C(=O)OC)ccc31)[C@H](C(=O)N1CCCCCCC1)[C@H]1C(=O)O[C@H](c3ccccc3)[C@H](c3ccccc3)N1[C@@H]2c1ccc(OCCO)cc1`, the composite z-score in test [1] was determined as 0.887; in [2], 1.25; in test [3], 1.97; in test [4], 0.965; in [5] it was 1.49; in [6], 1.62. The composite z-score stood at 1.65 in the test with Lefty1; 1.6 in [8]; 1.42 in test [10]; 3.01 in [15]; 1.69 in [16]; 2.01 with Torsin-1A (Homo sapiens) [17]. For the same compound, the composite z-score worked out at 1.87 with Torsin-1A (Homo sapiens) [18] and 2.32 in test [19]. For the same compound, the z-score in test [7] was -1.49; in [9], -0.0546 (inactive); in test [11], -2.31 (inactive); in test [12], -1.02 (inactive); in test [13], -1.15 (inactive); in test [14], -0.0519 (inactive).

The values are drawn from PubChem BioAssay.
